# Experimental data taken from PubChem BioAssay (Tox21).
# A number with no mark means an inactive call. Records with an inconclusive call do not appear. Entries that show only a call come without a potency. The source made the active and inactive calls. Unless noted, calls come from the whole dose curve; as a rule, active = well fitted curve in the direction sought with a large enough effect in the repeat runs; inconclusive = weak or mixed curves; inactive = no such curve, though single readings can be large; an effect the other way counts as inactive or inconclusive.
# Columns and labels:
# [1] = qHTS assay to identify small molecule HDAC inhibitors - cell viability counter screen (AID 1259365); note: series mostly up to about 92 µM; nearly all actives have a fitted effect of over 50% in size
# Outline: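 Viability readout: CellTiter-Glo luminescence. Wild-type HCT-116 cells, 2hr compound treatment following overnight attachment at 37 C.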
# [2] = qHTS assay to identify small molecule agonists of the sonic hedgehog signaling (Shh) pathway - cell viability counter screen (AID 1259366); note: nearly all actives have a fitted effect of over 50% in size
# Outline: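 Viability measured fluorometrically (CellTiter-Fluor, 1hr, 37C) in 3T3 Gli1-Luc reporter cells after 23hr compound exposure within a 24hr incubation at 37C/5% CO2.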
# [3] = qHTS assay to identify small molecule antagonists of the sonic hedgehog signaling (Shh) pathway - cell viability counter screen (AID 1259367); note: nearly all actives have a fitted effect of over 55% in size
# Outline: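 Using CellTiter-Fluor, viability of Gli1-Luc reporter 3T3 cells is read by fluorescence in the wells used for the Shh luciferase assay. Treatment lasts 23 hr with conditioned medium, then reagent 1 hr at 37C.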
# [4] = qHTS assay to identify small molecule agonists of the sonic hedgehog signaling (Shh) pathway (AID 1259368; calls by dose curve;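 note: NIH/3T3-derived 3T3Gli1-Luc cells carrying a stable Gli1-driven firefly luciferase reporter; series mostly up to about 92 µM; nearly all actives have a fitted effect of over 15% in size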)
# Outline: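 Luminescent signal was taken as a measure of Gli1-controlled luciferase expression in stably transfected NIH/3T3-derived cells that had been treated for 24 hr with compounds delivered in DMSO.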
# [5] = qHTS assay to identify small molecule antagonists of the sonic hedgehog signaling (Shh) pathway (AID 1259369; calls by dose curve; note: nearly all actives have a fitted effect of over 45% in size)
# Outline: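 Screening used 3T3Gli1-Luc cells at 2,000 per well, compounds delivered in DMSO, and conditioned medium as agonist stimulus; plates incubated 24hr at 37 C and 5% CO2 before a 30min luciferase step.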
# [6] = target: Estrogen receptor beta (Homo sapiens) (UniProt Q92731); assay: qHTS assay to identify small molecule agonists of the estrogen receptor beta (ER-beta) signaling pathway (AID 1259377; active = well fitted activation curve with a large enough effect in the signal ratio in the repeat runs, not every such curve was filed as active; the % refers to the signal ratio; note: potency is the fitted concentration of half-maximal effect)
# Chain of Estrogen receptor beta (Homo sapiens) (Q92731 whole entry, looked up): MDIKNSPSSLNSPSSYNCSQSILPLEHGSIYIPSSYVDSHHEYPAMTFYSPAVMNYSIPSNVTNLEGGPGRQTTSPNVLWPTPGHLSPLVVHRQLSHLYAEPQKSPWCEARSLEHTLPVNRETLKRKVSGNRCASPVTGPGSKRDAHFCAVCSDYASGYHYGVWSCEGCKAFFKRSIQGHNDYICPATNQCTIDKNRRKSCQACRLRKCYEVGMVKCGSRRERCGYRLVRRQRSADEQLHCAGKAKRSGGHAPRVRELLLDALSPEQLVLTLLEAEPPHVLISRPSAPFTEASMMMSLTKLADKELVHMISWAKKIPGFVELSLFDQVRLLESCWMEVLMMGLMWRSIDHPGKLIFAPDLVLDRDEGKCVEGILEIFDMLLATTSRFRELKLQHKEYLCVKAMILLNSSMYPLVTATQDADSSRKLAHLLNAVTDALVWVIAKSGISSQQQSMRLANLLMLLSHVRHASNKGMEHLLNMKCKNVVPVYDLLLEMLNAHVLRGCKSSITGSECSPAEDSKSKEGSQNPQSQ
# Outline: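 A UAS-controlled beta-lactamase reporter in ER-beta-UAS-bla HEK293T cells reports receptor activation. Compounds act for 16 hr at 37C in 2% charcoal-stripped serum, and a FRET substrate is read by fluorescence after 2 hours.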
# [7] = target: Estrogen receptor beta (Homo sapiens) (UniProt Q92731); assay: qHTS assay to identify small molecule antagonists of the estrogen receptor beta (ER-beta) signaling pathway (AID 1259378; active = well fitted inhibition curve with a large enough effect in the signal ratio in the repeat runs, not every such curve was filed as active; the % refers to the signal ratio)
# Outline: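 Antagonist mode: compounds added to beta-lactamase reporter HEK293T ER-beta-UAS cells stimulated with E2 (1nM final), 16 hr at 37C. LiveBLAzer B/G FRET substrate, 2 hours room temperature, fluorescence read-out.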
# [8] = qHTS assay to identify small molecule agonists of the androgen receptor (AR) signaling pathway in the presence of an antagonist - cell viability counter screen (AID 1259379);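 note: MDA-kb2 human breast cancer cells carrying an MMTV luciferase reporter; series mostly up to about 92 µM; nearly all actives have a fitted effect of over 25% in size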
# Outline: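 In MDA-kb2 cells (human breast carcinoma, MMTV-luciferase), compounds at 15 concentrations plus 3.0uM nilutamide; 16 hr, 37C, 0% CO2; CellTiter-Fluor fluorescence read for viability.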
# [9] = target: Estrogen receptor (Homo sapiens) (UniProt P03372); assay: qHTS assay to identify small molecule agonists of the estrogen receptor alpha (ER-alpha) signaling pathway in the presence of an antagonist (AID 1259383; calls by dose curve; note: nearly all actives have a fitted effect of over 15% in size; note: potency is the fitted concentration of half-maximal effect; for activation: top concentration of the series differs between compounds)
# Chain of Estrogen receptor (Homo sapiens) (P03372 whole entry, looked up): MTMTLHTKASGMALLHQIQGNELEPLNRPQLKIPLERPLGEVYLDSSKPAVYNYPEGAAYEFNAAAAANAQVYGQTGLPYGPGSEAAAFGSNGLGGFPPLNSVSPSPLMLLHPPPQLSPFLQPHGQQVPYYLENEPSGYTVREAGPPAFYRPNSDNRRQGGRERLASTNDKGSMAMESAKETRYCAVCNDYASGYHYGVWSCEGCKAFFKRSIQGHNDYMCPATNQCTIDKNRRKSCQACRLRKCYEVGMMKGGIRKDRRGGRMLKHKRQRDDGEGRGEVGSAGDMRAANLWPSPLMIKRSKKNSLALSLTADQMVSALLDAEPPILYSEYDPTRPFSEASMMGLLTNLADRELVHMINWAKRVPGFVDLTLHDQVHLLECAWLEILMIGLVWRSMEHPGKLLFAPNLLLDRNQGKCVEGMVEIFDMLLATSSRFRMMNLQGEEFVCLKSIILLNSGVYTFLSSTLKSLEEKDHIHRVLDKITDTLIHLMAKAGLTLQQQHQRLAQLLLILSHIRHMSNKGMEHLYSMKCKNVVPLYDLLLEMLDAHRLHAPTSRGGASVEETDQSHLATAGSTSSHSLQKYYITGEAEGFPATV
# Outline: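 In VM7Luc4E2 cells, 4,000 per well, compounds at 15 concentrations were co-incubated 22hr at 37C with 10.0nM final ICI-182,780. Luminescence from the stably transfected 4×ERE-luciferase reporter was recorded 30min after ONE-Glo addition.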
# [10] = qHTS assay to identify small molecule agonists or antagonists of the thyroid stimulating hormone receptor (TSHR) signaling pathway - wild type cell line counter screen (AID 1259384; calls by dose curve)
# Outline: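 Counter screen in untransfected Hek293: compounds (15-point titration, triplicate) plus phosphodiesterase inhibitor Ro20-1724 added after 18 h plating; 30 min RT. Intracellular cAMP via competitive d2/cryptate immunoassay, 1 h incubation.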
# [11] = target: Thyrotropin receptor (Homo sapiens) (UniProt P16473); assay: qHTS assay to identify small molecule antagonists of the thyroid stimulating hormone receptor (TSHR) signaling pathway (AID 1259385; calls by dose curve; note: nearly all actives have a fitted effect of over 20% in size)
# Chain of Thyrotropin receptor (Homo sapiens) (P16473 whole entry, looked up): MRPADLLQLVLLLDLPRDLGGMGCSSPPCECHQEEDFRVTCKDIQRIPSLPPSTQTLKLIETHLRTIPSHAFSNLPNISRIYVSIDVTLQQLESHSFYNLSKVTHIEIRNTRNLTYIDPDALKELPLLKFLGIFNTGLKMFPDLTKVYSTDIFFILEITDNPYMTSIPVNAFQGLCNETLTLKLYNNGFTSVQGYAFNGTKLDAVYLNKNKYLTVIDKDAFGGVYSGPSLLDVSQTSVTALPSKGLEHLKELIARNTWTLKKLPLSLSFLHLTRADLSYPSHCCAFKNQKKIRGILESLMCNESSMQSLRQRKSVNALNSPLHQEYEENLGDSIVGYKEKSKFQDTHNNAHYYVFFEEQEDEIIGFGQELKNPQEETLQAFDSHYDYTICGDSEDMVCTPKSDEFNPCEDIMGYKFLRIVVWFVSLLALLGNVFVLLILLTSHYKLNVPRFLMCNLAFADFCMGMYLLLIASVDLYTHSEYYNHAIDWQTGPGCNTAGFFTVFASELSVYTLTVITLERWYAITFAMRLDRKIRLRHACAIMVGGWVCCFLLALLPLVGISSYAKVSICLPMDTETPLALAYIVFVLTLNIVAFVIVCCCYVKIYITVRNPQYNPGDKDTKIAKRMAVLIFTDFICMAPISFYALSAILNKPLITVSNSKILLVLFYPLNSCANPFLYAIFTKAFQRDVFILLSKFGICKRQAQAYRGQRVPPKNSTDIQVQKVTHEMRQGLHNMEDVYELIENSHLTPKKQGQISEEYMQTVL
# Outline: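 Antagonist mode: compound-treated TSHR-expressing HEK293 cells were stimulated with 1.5 ng/mL TSH (final) in presence of Ro20-1724 for 30 min at RT. HTRF cAMP detection after 1 h; each compound tested at 15 concentrations, triplicate.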
# [12] = qHTS assay to identify small molecule agonists of the estrogen receptor alpha (ER-alpha) signaling pathway in the presence of an antagonist - cell viability counter screen (AID 1259386);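 note: series mostly up to about 92 µM; cells exposed to compounds for 22 h at 37 °C before the viability read; nearly all actives have a fitted effect of over 30% in size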
# Outline: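 Fluorescent CellTiter-Fluor viability signal from VM7Luc4E2 cells, with the reagent added during the final hour of a 22hr compound exposure at 37C in the presence of 10.0nM ICI-182,780.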
# [13] = target: Progesterone receptor (Homo sapiens) (UniProt P06401); assay: qHTS assay to identify small molecule antagonists of the progesterone receptor (PR) signaling pathway (AID 1346795; active = well fitted inhibition curve with a large enough effect in the signal ratio in the repeat runs, not every such curve was filed as active; the % refers to the signal ratio)
# Chain of Progesterone receptor (Homo sapiens) (P06401 whole entry, looked up): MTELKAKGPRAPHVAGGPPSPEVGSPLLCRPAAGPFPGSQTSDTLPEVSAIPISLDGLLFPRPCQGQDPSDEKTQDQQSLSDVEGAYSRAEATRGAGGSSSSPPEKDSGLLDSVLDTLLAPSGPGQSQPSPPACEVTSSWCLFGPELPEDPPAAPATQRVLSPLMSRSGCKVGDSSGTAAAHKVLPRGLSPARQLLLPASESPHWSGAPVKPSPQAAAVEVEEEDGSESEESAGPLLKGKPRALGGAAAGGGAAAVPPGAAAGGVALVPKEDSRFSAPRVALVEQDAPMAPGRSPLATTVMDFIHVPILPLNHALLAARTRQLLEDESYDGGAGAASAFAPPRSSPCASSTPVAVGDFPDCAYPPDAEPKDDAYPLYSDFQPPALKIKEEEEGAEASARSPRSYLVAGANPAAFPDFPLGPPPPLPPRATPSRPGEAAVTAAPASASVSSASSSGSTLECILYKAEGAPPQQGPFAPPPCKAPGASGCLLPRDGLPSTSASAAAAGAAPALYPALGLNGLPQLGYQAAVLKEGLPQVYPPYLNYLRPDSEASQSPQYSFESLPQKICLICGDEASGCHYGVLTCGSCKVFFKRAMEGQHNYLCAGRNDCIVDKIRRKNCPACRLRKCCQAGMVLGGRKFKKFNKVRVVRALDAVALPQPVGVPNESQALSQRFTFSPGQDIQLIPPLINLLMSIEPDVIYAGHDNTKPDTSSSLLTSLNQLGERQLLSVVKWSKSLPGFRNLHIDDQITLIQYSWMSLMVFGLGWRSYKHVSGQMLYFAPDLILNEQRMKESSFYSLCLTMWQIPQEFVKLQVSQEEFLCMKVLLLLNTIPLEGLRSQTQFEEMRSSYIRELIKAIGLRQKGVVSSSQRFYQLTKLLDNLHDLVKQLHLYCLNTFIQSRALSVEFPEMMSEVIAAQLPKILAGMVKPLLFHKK
# Outline: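 HEK293T PR-UAS-bla reporter cells in charcoal-stripped serum (2%) received compound after a 6 hr settling period, followed by R5020 agonist at 1 nM final; 16 hr incubation preceded the FRET substrate step and fluorescence measurement.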
# [14] = qHTS assay to identify small molecule antagonists of the progesterone receptor (PR) signaling pathway - cell viability counter screen (AID 1346798); note: series mostly up to about 92 µM; nearly all actives have a fitted effect of over 50% in size
# Outline: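 Same-well multiplex: after 16 hr at 37C with compound and R5020 stimulation, HEK293T cells carrying a UAS-bla reporter received LiveBLAzer substrate (2 hr RT), then CellTiter-Glo (30 min RT) for luminescent viability.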
# [15] = qHTS assay to identify small molecule antagonists of the TGF-beta/Smad signaling pathway - cell viability counter screen (AID 1346824); note: nearly all actives have a fitted effect of over 50% in size
# Outline: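 Cytotoxicity counter-screen run in the same wells as the beta-lactamase Smad reporter read: CellTiter-Glo luminescence after 30 min at room temperature. HEK 293T SBE-bla cells had 5 hr compound exposure at 37 C with TGF-beta1 (0.25 ng/mL stock).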
# [16] = qHTS assay to identify small molecule agonists of the estrogen receptor beta (ER-beta) signaling pathway - cell viability counter screen (AID 1259380); note: nearly all actives have a fitted effect of over 30% in size
# Outline: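 Viability of ER-beta-UAS-bla HEK293T cells was determined by CellTiter-Glo luminescence following 16 hr treatment with test compounds at 37C.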
# [17] = target: Androgen receptor (Homo sapiens) (UniProt P10275); assay: qHTS assay to identify small molecule agonists of the androgen receptor (AR) signaling pathway in the presence of an antagonist (AID 1259381; calls by dose curve; note: nearly all actives have a fitted effect of over 15% in size)
# Chain of Androgen receptor (Homo sapiens) (P10275 whole entry, looked up): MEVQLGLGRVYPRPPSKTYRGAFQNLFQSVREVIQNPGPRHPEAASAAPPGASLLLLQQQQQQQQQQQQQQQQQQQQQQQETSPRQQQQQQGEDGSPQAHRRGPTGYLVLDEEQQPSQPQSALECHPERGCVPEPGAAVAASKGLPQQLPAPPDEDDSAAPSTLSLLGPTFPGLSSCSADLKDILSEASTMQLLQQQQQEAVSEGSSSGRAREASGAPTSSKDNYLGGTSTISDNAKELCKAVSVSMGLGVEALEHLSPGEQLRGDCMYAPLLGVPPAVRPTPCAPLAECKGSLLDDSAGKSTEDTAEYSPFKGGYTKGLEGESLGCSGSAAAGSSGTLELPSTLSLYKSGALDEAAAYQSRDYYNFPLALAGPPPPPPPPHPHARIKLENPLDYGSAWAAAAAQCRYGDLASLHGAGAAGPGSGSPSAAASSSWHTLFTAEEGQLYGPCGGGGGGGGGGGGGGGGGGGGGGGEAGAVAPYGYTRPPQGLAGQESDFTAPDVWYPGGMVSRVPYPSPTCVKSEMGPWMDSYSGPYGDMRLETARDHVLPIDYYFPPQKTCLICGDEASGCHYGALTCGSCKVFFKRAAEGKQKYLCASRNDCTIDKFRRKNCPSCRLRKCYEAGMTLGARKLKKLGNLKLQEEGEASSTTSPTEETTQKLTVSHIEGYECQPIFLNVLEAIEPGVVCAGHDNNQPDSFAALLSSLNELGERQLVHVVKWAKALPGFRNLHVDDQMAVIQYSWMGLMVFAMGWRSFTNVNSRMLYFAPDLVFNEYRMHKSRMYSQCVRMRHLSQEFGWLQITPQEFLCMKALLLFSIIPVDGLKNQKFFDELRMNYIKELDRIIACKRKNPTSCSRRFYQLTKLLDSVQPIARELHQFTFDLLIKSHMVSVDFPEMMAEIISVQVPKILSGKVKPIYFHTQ
# Outline: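 Here, 15-concentration compound series were pin-transferred onto MDA-kb2 MMTV-luciferase cells already dosed with nilutamide (3.0uM final). After 16hr at 37C, ONE-Glo was added and luminescence read 30min later at room temperature.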
# [18] = qHTS assay to identify small molecule antagonists of the estrogen receptor beta (ER-beta) signaling pathway - cell viability counter screen (AID 1259382);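 note: HEK293T cells carrying ER-beta-UAS-bla reporter stimulated with estradiol; series mostly up to about 92 µM; nearly all actives have a fitted effect of over 55% in size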
# Outline: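 Tox21 10K library tested in qHTS format on ER-beta-bla HEK293T cells stimulated with 1nM E2; 16 hr treatment at 37C. Same-well CellTiter-Glo luminescence served as the cell viability measure.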
# [19] = target: Progesterone receptor (Homo sapiens) (UniProt P06401); assay: qHTS assay to identify small molecule agonists of the progesterone receptor (PR) signaling pathway (AID 1346784; calls by dose curve; note: nearly all actives have a fitted effect of over 30% in size)
# Outline: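 Agonist mode, quantitative HTS format in a HEK 293T line expressing a UAS-controlled beta-lactamase reporter; 16 hr compound exposure at 37C in 2% charcoal-stripped FBS, then LiveBLAzer B/G FRET fluorescence.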
# [20] = qHTS assay to identify small molecule agonists of the progesterone receptor (PR) signaling pathway - cell viability counter screen (AID 1346799; calls by dose curve; note: nearly all actives have a fitted effect of over 45% in size)
# Outline: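 Counter screen for cytotoxicity: compound-treated PR-UAS-bla HEK293T cells (16 hr, 37C, 5% CO2) were assayed with CellTiter-Glo, luminescence measured after 30 min at room temperature.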
Structure (SMILES),outcome [1],outcome [2],outcome [3],outcome [4],Potency [5],Potency [6],outcome [7],outcome [8],Potency [9],outcome [10],outcome [11],outcome [12],Potency [13],outcome [14],outcome [15],Potency [16],outcome [17],outcome [18],Potency [19],Potency [20]
CC(C)(C)c1ccc(C(=O)CCCCl)cc1,inactive,inactive,inactive,inactive,inactive,inactive,inactive,inactive,7500 nM (active),inactive,inactive,inactive,inactive,inactive,inactive,–,–,–,–,–
COC(C)(C)CC(C)=O,inactive,inactive,inactive,inactive,inactive,inactive,–,inactive,–,–,–,inactive,inactive,inactive,inactive,inactive,inactive,inactive,inactive,–
CC(=O)O[C@@H]1CC2C3CCc4cc(OC(=O)c5ccccc5)ccc4C3CCC2(C)[C@H]1OC(C)=O (some centres not stated),inactive,inactive,inactive,inactive,inactive,13.3 nM (active),–,inactive,47.3 nM (active),inactive,inactive,inactive,–,–,inactive,–,inactive,inactive,inactive,inactive
COc1ccc(Cl)cc1C,inactive,inactive,inactive,inactive,inactive,inactive,inactive,inactive,–,–,–,inactive,inactive,inactive,inactive,inactive,–,–,inactive,inactive
CCCOc1ccc(C(=O)OCCN(CC)CC)cc1N,inactive,inactive,inactive,inactive,inactive,inactive,inactive,inactive,–,inactive,inactive,inactive,inactive,inactive,inactive,inactive,–,–,inactive,–
CCCC(=O)OC,inactive,inactive,inactive,inactive,inactive,inactive,inactive,inactive,inactive,inactive,inactive,inactive,inactive,inactive,inactive,–,–,inactive,inactive,inactive
CCOC(=O)CC,inactive,inactive,inactive,inactive,inactive,inactive,–,inactive,inactive,inactive,inactive,inactive,inactive,inactive,inactive,–,–,inactive,inactive,inactive
